The source of these data is PubChem BioAssay (NCI).

About 83,000 compounds went through this panel and 20% of them were active in at least one assay; those are over-represented in the sample as a whole.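 Each cell line was grown in a 96-well plate and treated with one concentration of compound for 48 hours. Values below 10 were considered active.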 A number with no mark means an inactive call. Calls of active or inactive are those of the source.

Holding throughout (assay): NCI-60 one-dose screen, 48 h (100 = growth as untreated, 0 = no growth, -100 = all killed)
The test system of one test is SR leukemia. Conditions: 10 µM unless noted.
The test system of another test is RPMI-8226 leukemia. As to conditions: 10 µM.
For another test, the system named is OVCAR-8 ovarian. Conditions: 10 µM unless noted.
The next test deals with OVCAR-5 ovarian. Conditions: 10 µM unless noted.
Another test deals with OVCAR-4 ovarian. As to conditions: 10 µM unless noted.
For the next test, the system named is SK-OV-3 ovarian. As to conditions: 10 µM.
The next test has as its system IGROV1 ovarian. Conditions: 10 µM unless noted.
The next test has as its system OVCAR-3 ovarian. As to conditions: 10 µM unless noted.
The next test deals with HS 578T breast. As to conditions: 10 µM unless noted.
A further test concerns NCI/ADR-RES ovarian. As to conditions: 10 µM unless noted.
The test system of another test is T-47D breast. As to conditions: 10 µM.
Another test concerns BT-549 breast. Conditions: 10 µM unless noted.
The subject of another test is MDA-MB-435 melanoma. As to conditions: 10 µM unless noted.
In the next test the test system is SW-620 colon. As to conditions: 10 µM unless noted.
For the next test, the system named is MCF7 breast. Conditions: 10 µM unless noted.
In another test the test system is HCT-116 colon. Conditions: 10 µM unless noted.
The subject of another test is HCC-2998 colon. As to conditions: 10 µM unless noted.
The test system of another test is KM12 colon. Conditions: 10 µM unless noted.

For `Clc1ccc(Nc2nc(Nc3ccccc3)nc(Nc3ccc(-c4cc(-c5ccc(Cl)cc5)on4)cc3)n2)cc1`, the growth in the test on SR leukemia is 51.5%; with RPMI-8226 leukemia, 50.8%; in the test on OVCAR-8 ovarian it was 39.4%; in the test on OVCAR-5 ovarian it was 87.2%; with OVCAR-4 ovarian, 64.6%; in the test with SK-OV-3 ovarian, 91.2%. Besides, the growth in the test with IGROV1 ovarian was 34.7%; in the test on OVCAR-3 ovarian, 71.6%; with HS 578T breast it was 11.7%; in the test on NCI/ADR-RES ovarian, 51.4%; with T-47D breast it was 71.7%; with BT-549 breast it was 59.1%. Also, the growth in the test on MDA-MB-435 melanoma is 11.1%; with SW-620 colon, 38.7%; in the test with MCF7 breast, 50%; with HCT-116 colon, 27.4%; with HCC-2998 colon, 56.4%; in the test on KM12 colon, 56.9%.

As for `O=S(=O)(/N=C1C=C/C(=N\S(=O)(=O)c2ccccc2)c2ccccc2\1)c1ccccc1`, the growth was 107% in the test on SR leukemia; 77.9% in the test on RPMI-8226 leukemia; 94.9% with OVCAR-8 ovarian; 114% in the test on OVCAR-5 ovarian; 91.9% in the test with OVCAR-4 ovarian; 104% in the test with SK-OV-3 ovarian. Further, the growth was 112% in the test on IGROV1 ovarian; 101% in the test with OVCAR-3 ovarian; 112% in the test on HS 578T breast; 102% in the test with NCI/ADR-RES ovarian; 93.1% in the test on T-47D breast; 104% in the test on BT-549 breast. For the same compound, the growth in the test on MDA-MB-435 melanoma was 0.648% (active); with SW-620 colon, 112%; in the test on MCF7 breast it was 84.1%; in the test with HCT-116 colon it was 94.5%.

As for `COc1ccc(C2CC(c3cc(OC)c(OC)c(OC)c3)=NN2c2ccc(S(N)(=O)=O)cc2)cc1` (stereo not given), the growth in the test on SR leukemia is 33.2%; in the test on RPMI-8226 leukemia, 4.35% (active); in the test on OVCAR-8 ovarian it was 61.9%; in the test with OVCAR-5 ovarian it was 92.3%; in the test with OVCAR-4 ovarian it was 69.9%; with SK-OV-3 ovarian, 88.3%. Besides, the growth in the test with IGROV1 ovarian was 73.9%; with OVCAR-3 ovarian, 77.5%; in the test with HS 578T breast, 66.7%; with NCI/ADR-RES ovarian, 55.4%; with T-47D breast, 55.9%; in the test with BT-549 breast, 83.9%. In addition, the growth with MDA-MB-435 melanoma is 66.2%; in the test with SW-620 colon, 67.9%; in the test on MCF7 breast it was 57%; with HCT-116 colon it was 48.2%; in the test on HCC-2998 colon, 79.7%; in the test with KM12 colon, 63.5%.

Regarding `N#C[S-].[Au+].c1ccc(CN2[CH-]N(Cc3ccccc3)C(c3ccccc3)=C2c2ccccc2)cc1`, in the test with SR leukemia, the growth is -8.44% (active).

Consider `CC1SC(c2cccc(Oc3ccccc3)c2)N(CCc2cccs2)C1=O` (stereo not given), for which the growth is -2.19% (active) with SR leukemia; -13.5% (active) with RPMI-8226 leukemia; 0% (active) in the test on OVCAR-8 ovarian; -13.9% (active) in the test with OVCAR-5 ovarian; 8.45% (active) in the test with OVCAR-4 ovarian; -8.94% (active) in the test on SK-OV-3 ovarian. Besides, the growth was -23.6% (active) with IGROV1 ovarian; -98.1% (active) with OVCAR-3 ovarian; -44.8% (active) in the test on HS 578T breast; -28% (active) with NCI/ADR-RES ovarian; 0.211% (active) in the test on T-47D breast; -69.2% (active) with BT-549 breast. In addition, the growth in the test on MDA-MB-435 melanoma is -43.1% (active); with SW-620 colon, -3.96% (active); in the test with MCF7 breast, -0.665% (active); in the test with HCT-116 colon, -85.6% (active); with HCC-2998 colon, -32.9% (active); in the test with KM12 colon it was -25.2% (active).

`CC(=O)OCC1OC([S-])C(OC(C)=O)C(OC(C)=O)C1OC(C)=O.[Au+].c1ccc(CN2[CH-]N(Cc3ccccc3)C(c3ccccc3)=C2c2ccccc2)cc1`: the growth with SR leukemia was -8.38% [4.75 µM] (active).

With `CCN(C(=O)c1ccc2c3c(cccc13)C=C2)c1ccccc1`, the growth with SR leukemia is 83.4%; with RPMI-8226 leukemia it was 96.7%; in the test with OVCAR-8 ovarian it was 91.2%; in the test with OVCAR-5 ovarian, 90.5%; in the test on OVCAR-4 ovarian it was 106%; in the test with SK-OV-3 ovarian, 96%. Also, the growth was 102% with IGROV1 ovarian; 112% in the test on OVCAR-3 ovarian; 120% in the test with HS 578T breast; 93.2% in the test on NCI/ADR-RES ovarian; 96% in the test with T-47D breast; 107% in the test on BT-549 breast. Besides, the growth is 90.9% with MDA-MB-435 melanoma; 111% in the test with SW-620 colon; 109% in the test with MCF7 breast; 97.8% with HCT-116 colon; 123% in the test with HCC-2998 colon; 118% in the test with KM12 colon.

As for `O=C(CCc1nnc2sc(-c3ccccc3)nn12)c1nc2ccccc2[nH]1`, the growth is 69.6% with SR leukemia; 83% in the test with RPMI-8226 leukemia; 97.2% with OVCAR-8 ovarian; 116% in the test with OVCAR-5 ovarian; 98.7% in the test with OVCAR-4 ovarian; 107% with SK-OV-3 ovarian. Moreover, the growth was 96.8% with IGROV1 ovarian; 116% in the test on OVCAR-3 ovarian; 102% in the test with HS 578T breast; 92.5% with NCI/ADR-RES ovarian; 80.3% in the test on T-47D breast; 98.4% with BT-549 breast. The growth in the test on MDA-MB-435 melanoma was 94.8%; with SW-620 colon it was 123%; with MCF7 breast, 87%; in the test on HCT-116 colon, 72.2%; in the test with HCC-2998 colon it was 104%; in the test on KM12 colon, 100%.

For `COc1cc(/C=C2\C(=O)Nc3ccccc32)cc(OC)c1O`, the growth in the test on SR leukemia was -10.3% (active); with RPMI-8226 leukemia, 46.6%; in the test on OVCAR-8 ovarian, 78.5%; in the test on OVCAR-5 ovarian, 112%; with OVCAR-4 ovarian, 89.1%; with SK-OV-3 ovarian, 93.5%. Besides, the growth in the test with IGROV1 ovarian is 70.2%; in the test with OVCAR-3 ovarian, 46.9%; in the test with HS 578T breast it was 18.4%; with NCI/ADR-RES ovarian, 19.1%; in the test with T-47D breast it was 49.6%; in the test on BT-549 breast it was 74.8%. The growth with MDA-MB-435 melanoma was -25.3% (active); in the test on SW-620 colon, 31.5%; with MCF7 breast, 30.8%; in the test on HCT-116 colon it was 46.4%; in the test with HCC-2998 colon it was 78.8%; in the test with KM12 colon it was 32.2%.

For the compound `Cc1ccc(S(=O)(=O)c2ccc3[nH]c(=O)[nH]c(=O)c3c2)cc1`, the growth is 82.3% in the test on SR leukemia; 95.6% in the test with RPMI-8226 leukemia; 95.2% in the test with OVCAR-8 ovarian; 107% in the test on OVCAR-5 ovarian; 97.9% in the test with OVCAR-4 ovarian; 97.2% in the test on SK-OV-3 ovarian. Also, the growth in the test with IGROV1 ovarian is 104%; in the test on OVCAR-3 ovarian, 110%; in the test on HS 578T breast it was 101%; with NCI/ADR-RES ovarian it was 107%; in the test with T-47D breast, 90.9%; with BT-549 breast, 92.4%. Also, the growth is 116% with MDA-MB-435 melanoma, 105% in the test with SW-620 colon, 91.5% in the test on MCF7 breast and 90.9% in the test on HCT-116 colon.

In the case of `CN1CCc2c(Sc3ccc(C(=O)NO)cc3)c3ccccc3n2C1`, the growth with SR leukemia was 12.6%; with RPMI-8226 leukemia, 7.63% (active); in the test on OVCAR-8 ovarian, 7.62% (active); with OVCAR-5 ovarian, 27.1%; in the test on OVCAR-4 ovarian, 28.3%; with SK-OV-3 ovarian, 62.4%. In addition, the growth was 75.6% in the test with IGROV1 ovarian; 42.8% with OVCAR-3 ovarian; 60.2% in the test with HS 578T breast; 75.2% in the test on NCI/ADR-RES ovarian; 39.7% in the test with T-47D breast; 76.9% in the test with BT-549 breast. In addition, the growth was 23.7% in the test on MDA-MB-435 melanoma; 19.6% with SW-620 colon; 32.5% in the test with MCF7 breast; 3.85% (active) in the test with HCT-116 colon; 66.5% in the test with HCC-2998 colon; 53.9% in the test on KM12 colon.
